From PubChem
FEN1 inh-1: qHTS Assay for the Inhibitors of Human Flap endonuclease 1 (FEN1). Potency, µM (series often up to 114 µM), inactives show at the top dose activity change, negative = inhibition, most hits filed as inhibitors. Recombinant FEN1 flap cleavage, fluorescence, 15 min. actives 0.35% (n = 390,000). P39748; further: on the % scale 0 is the no-effect control and ±100 the full control effect; nearly all actives have a fitted effect of over 65% in size
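Recombinant FEN1 (10 nM) was preincubated with pin-transferred compounds for 15 min at room temperature, then flap DNA substrate (50 nM final) was added. Plates were read at 0 and 15 min, and normalized concentration–response data were fitted to a four-parameter Hill equation.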
Pol iota inh: qHTS for Inhibitors of Polymerase Iota. Pol iota fluorescent replication assay, 10 min. Potency, µM (series often up to 115 µM), for the others: top-dose activity, negative = inhibition, actives largely listed as inhibitors. actives 1% (n = 390,000)
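Fluorescent replication assay read twice, at 0 min and 10 min after adding 50 nM (final) substrate. Enzyme (10 nM) and compounds were first incubated 15 min at room temperature; enzyme-free buffer wells were negative controls.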
POLK inh: qHTS for Inhibitors of Polymerase Kappa. DNA polymerase kappa (Homo sapiens), Q9UBT6. purified Pol kappa, fluorescent DNA synthesis assay, 10 min. Potency, µM (titrated, usually from 107 µM), without a hit: top-dose activity, negative = inhibition, actives largely listed as inhibitors. actives 0.53% (n = 400,000); further: on the % scale 0 is the no-effect control and ±100 the full control effect
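Activity was followed as the change in fluorescence between reads at 0 and 10 min after starting the reaction with 50 nM substrate. Beforehand, 10 nM polymerase had been preincubated with compound for 15 min at room temperature.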
Pol beta inh: qHTS Assay for Inhibitors of DNA Polymerase Beta. P06746. Pol beta primer extension/strand displacement, fluorescence kinetic. Potency, µM (highest dose often 114 µM), without a hit: top-dose activity change, negative = inhibition, usual class: inhibitors. actives 1.3% (n = 340,000). AID 485314, 2010; further: on the % scale 0 is the no-effect control and ±100 the full control effect
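10 nM enzyme + cpd, 15 min RT; start with substrate 50 nM final; read 0 min and after 10 min RT. Corrected, normalized data; 4-parameter Hill curve fit.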
POLH inh: qHTS for Inhibitors of Polymerase Eta; recombinant Pol eta, fluorescent DNA replication assay; Potency, µM (highest dose often 114 µM), inactives show at the highest dose activity change, negative = inhibition, usual class: inhibitors; actives 1.2% (n = 390,000); further: on the % scale 0 is the no-effect control and ±100 the full control effect
Target sequence (Q9Y253 whole entry, looked up): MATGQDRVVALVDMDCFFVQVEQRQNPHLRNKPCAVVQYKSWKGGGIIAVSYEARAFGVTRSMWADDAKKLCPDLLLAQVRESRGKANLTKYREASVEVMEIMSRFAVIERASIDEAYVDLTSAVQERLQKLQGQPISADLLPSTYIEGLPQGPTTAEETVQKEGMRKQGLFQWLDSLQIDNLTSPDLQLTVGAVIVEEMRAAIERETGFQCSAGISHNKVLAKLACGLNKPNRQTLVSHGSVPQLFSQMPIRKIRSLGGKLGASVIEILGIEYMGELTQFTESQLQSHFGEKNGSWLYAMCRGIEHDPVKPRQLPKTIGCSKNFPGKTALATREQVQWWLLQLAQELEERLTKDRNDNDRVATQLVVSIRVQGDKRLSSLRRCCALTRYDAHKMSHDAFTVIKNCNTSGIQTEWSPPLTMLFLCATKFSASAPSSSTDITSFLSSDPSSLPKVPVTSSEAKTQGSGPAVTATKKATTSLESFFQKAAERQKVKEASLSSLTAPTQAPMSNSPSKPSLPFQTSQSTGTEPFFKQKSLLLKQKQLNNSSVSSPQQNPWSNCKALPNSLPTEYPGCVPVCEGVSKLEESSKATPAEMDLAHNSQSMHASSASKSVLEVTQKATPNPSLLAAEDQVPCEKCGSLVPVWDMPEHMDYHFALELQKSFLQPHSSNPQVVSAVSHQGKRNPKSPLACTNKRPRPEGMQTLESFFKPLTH
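Pol eta (10 nM) was preincubated with compounds for 15 min at room temperature, after which fluorescent replication substrate (50 nM final) was added to start the reaction. Fluorescence was read kinetically at 0 and 10 min.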
WRN inhibitor: qHTS for Inhibitors of WRN Helicase. WRN helicase unwinding, fluorescent forked duplex, kinetic. Potency, µM (titrated, usually from 114 µM), for the others: at the top dose activity change, negative = inhibition, actives largely listed as inhibitors. actives 0.46% (n = 360,000); further: on the % scale 0 is the no-effect control and ±100 the full control effect; nearly all actives have a fitted effect of over 55% in size
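Kinetic red-fluorescence monitoring (525/598 nm) tracks WRN helicase activity after 100 nM fluorophore-quencher forked duplex and 2 mM ATP are added to 20 nM enzyme pretreated 15 min at room temperature with compound.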
FEN1 inh-2: qHTS Assay for the Inhibitors of FEN1: Confirmatory Assay for Cherry-picked Compounds; Potency, µM, most hits filed as inhibitors; FEN1 flap cleavage, TAMRA/BHQ2 fluorogenic DNA substrate; actives 79% (n = 880); AID 720498, 2013; shares compounds with FEN1 inh-1; further: nearly all actives have a fitted effect of over 60% in size
* marks the source's active call; other numbers are inactive results; [ ] = dose if it differs, or a comment. A selection: hits, their analogues and other compounds. The true share with any hit is near 2.4%. The call rests on the fitted dose curve; in most records, active means well fitted curve in the direction sought with a large enough effect; inconclusive means small, poorly fitted or top-dose-only effect, or another doubt; inactive means no such curve, though single readings can be large; an effect the other way counts as inactive or inconclusive. Potency means the concentration at half of the fitted maximal effect.

For CCC(CO)Oc1cc(NCc2ccc(O)cc2)c2ncn(C(C)C)c2c1 (stereo not drawn) the results were FEN1 inh-1 -6%, Pol iota inh 3%, POLK inh -2%, POLH inh -11% and WRN inhibitor 3%.
`O=C(NNC(=O)c1cc(O)c(O)c(O)c1)NC1CCCCC1` gave FEN1 inh-1 28µM*, Pol iota inh inconclusive, POLK inh -5%, Pol beta inh 33%, POLH inh -10%, WRN inhibitor -9%[57.1 µM] and FEN1 inh-2 inconclusive.
`O=C(CSc1ncccn1)N1CCCc2ccccc21` gave FEN1 inh-1 5%, Pol iota inh 113%, POLK inh -6%, Pol beta inh 15%, POLH inh -21% and WRN inhibitor 10%.
CC(=O)Nc1ccc(OC(C)=O)cc1 was read as POLK inh -9%[19.4 µM].
For O=C(COC(=O)c1ccc([N+](=O)[O-])s1)Nc1ncc(C(F)(F)F)cc1Cl the results were FEN1 inh-1 inconclusive, Pol iota inh inconclusive, POLK inh -40%, Pol beta inh inconclusive, POLH inh 35µM*, WRN inhibitor -8%[57.1 µM] and FEN1 inh-2 8.5*.
For c1ccc2c(c1)c1c(c3ccccc32)CN2CCCC2C1 (stereo not drawn) the results were FEN1 inh-1 18µM*, Pol iota inh inconclusive, POLK inh -31%, POLH inh inconclusive, WRN inhibitor 0%[11.6 µM] and FEN1 inh-2 38*.
Screening CCN1/C(=C\c2ccc3cc(C)ccc3[n+]2CC)Sc2cc(C)c(C)cc21 returned POLK inh -29%, Pol beta inh 50µM*, POLH inh inconclusive, WRN inhibitor 45µM* and FEN1 inh-2 8.5*.
`CCOc1ccc2c(C)nc(NC3=NC(C)(C)C=C(C)N3)nc2c1` gave FEN1 inh-1 45µM*, Pol iota inh 4%, POLK inh 7%, Pol beta inh -1%, POLH inh 5%, WRN inhibitor 95% and FEN1 inh-2 27*.
NN1C(=O)/C(=C2/Sc3ccccc3N2CCCS(=O)(=O)O)SC1=S was read as FEN1 inh-1 35µM*, Pol iota inh inconclusive, POLK inh -35%, Pol beta inh 22µM*, POLH inh 50µM*, WRN inhibitor -20% and FEN1 inh-2 inconclusive.
O=C(COC(=O)c1ccc([N+](=O)[O-])o1)NCc1ccc2c(c1)OCO2 was read as FEN1 inh-1 18µM*, Pol iota inh inconclusive, POLK inh -24%, POLH inh 79µM*, WRN inhibitor 15% and FEN1 inh-2 7.6*.
Cc1ccc2oc(=O)c3cc(C(=O)Nc4cccc(C#N)c4)sc3c2c1 was read as FEN1 inh-1 -2%, Pol iota inh 40%, POLK inh 1%, Pol beta inh 28% and POLH inh -7%.
O/N=C/c1cc(Br)ccc1OCc1ccccc1F was read as FEN1 inh-1 inconclusive, Pol iota inh 5%, POLK inh -2%, POLH inh -6% and WRN inhibitor -5%.
`C=C1C=C(C)n2ncc(C(=O)Nc3ccc(F)cc3F)c2N1` gave FEN1 inh-1 -4%, Pol iota inh 15% and POLK inh -4%.
